In ChEMBL document CHEMBL1961873, “Compounds: GSK PKIS; Assays: Nanosyn kinase panel” (2012):
Values joined by “and” are separate entries in the source; they are usually repeats but may differ in a detail not shown here. Equal values may be shown once.

Legend:
[1] = target: Serine/threonine-protein kinase MRCK alpha (Homo sapiens) (UniProt Q5VT25); details: at 0.1 µM
[2] = target: Serine/threonine-protein kinase MRCK alpha (Homo sapiens) (UniProt Q5VT25); details: at 1 µM
[3] = target: Serine/threonine-protein kinase MRCK beta (Homo sapiens) (UniProt Q9Y5S2); details: at 0.1 µM
[4] = target: Serine/threonine-protein kinase MRCK beta (Homo sapiens) (UniProt Q9Y5S2); details: at 1 µM
[5] = target: Ribosomal protein S6 kinase alpha-5 (Homo sapiens) (UniProt O75582); details: at 0.1 µM
[6] = target: Ribosomal protein S6 kinase alpha-5 (Homo sapiens) (UniProt O75582); details: at 1 µM
[7] = target: Ribosomal protein S6 kinase alpha-4 (Homo sapiens) (UniProt O75676); details: at 0.1 µM
[8] = target: Ribosomal protein S6 kinase alpha-4 (Homo sapiens) (UniProt O75676); details: at 1 µM
[9] = target: Ribosomal protein S6 kinase beta-1 (Homo sapiens) (UniProt P23443); details: at 0.1 µM
[10] = target: Ribosomal protein S6 kinase beta-1 (Homo sapiens) (UniProt P23443); details: at 1 µM
[11] = target: T1, 3-phosphoinositide-dependent protein kinase 1 (Homo sapiens) (UniProt O15530); details: at 0.1 µM;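 also: values are mean inhibition of PDK1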
T1 sequence (whole entry): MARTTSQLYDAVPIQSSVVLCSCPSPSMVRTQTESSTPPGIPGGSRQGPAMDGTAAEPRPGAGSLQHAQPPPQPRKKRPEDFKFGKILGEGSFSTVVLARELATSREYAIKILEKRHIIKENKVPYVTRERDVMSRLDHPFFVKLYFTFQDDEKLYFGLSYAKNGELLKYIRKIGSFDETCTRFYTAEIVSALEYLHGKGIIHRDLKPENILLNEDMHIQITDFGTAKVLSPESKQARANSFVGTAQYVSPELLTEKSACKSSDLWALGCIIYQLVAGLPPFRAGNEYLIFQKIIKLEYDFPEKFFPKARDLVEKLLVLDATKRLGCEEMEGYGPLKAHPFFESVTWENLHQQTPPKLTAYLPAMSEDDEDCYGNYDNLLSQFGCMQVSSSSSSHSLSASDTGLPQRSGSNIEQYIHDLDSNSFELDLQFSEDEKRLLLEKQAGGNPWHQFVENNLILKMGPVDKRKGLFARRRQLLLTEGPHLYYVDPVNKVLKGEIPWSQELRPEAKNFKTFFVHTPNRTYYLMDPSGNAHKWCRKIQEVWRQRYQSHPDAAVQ

[12] = target: cAMP-dependent protein kinase catalytic subunit alpha (Homo sapiens) (UniProt P17612); details: at 0.1 µM
[13] = target: cAMP-dependent protein kinase catalytic subunit alpha (Homo sapiens) (UniProt P17612); details: at 1 µM
[14] = target: Protein kinase C alpha type (Homo sapiens) (UniProt P17252); details: at 0.1 µM
[15] = target: Protein kinase C alpha type (Homo sapiens) (UniProt P17252); details: at 1 µM
[16] = target: Protein kinase C beta type (Homo sapiens) (UniProt P05771); details: at 0.1 µM
[17] = target: Protein kinase C beta type (Homo sapiens) (UniProt P05771); details: at 1 µM
[18] = target: Protein kinase C eta type (Homo sapiens) (UniProt P24723); details: at 0.1 µM
[19] = target: Protein kinase C eta type (Homo sapiens) (UniProt P24723); details: at 1 µM
[20] = target: Protein kinase C gamma type (Homo sapiens) (UniProt P05129); details: at 0.1 µM;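 also: values are mean percent inhibition of PKC gamma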

Sequence of Protein kinase C eta type (Homo sapiens) (P24723 whole entry): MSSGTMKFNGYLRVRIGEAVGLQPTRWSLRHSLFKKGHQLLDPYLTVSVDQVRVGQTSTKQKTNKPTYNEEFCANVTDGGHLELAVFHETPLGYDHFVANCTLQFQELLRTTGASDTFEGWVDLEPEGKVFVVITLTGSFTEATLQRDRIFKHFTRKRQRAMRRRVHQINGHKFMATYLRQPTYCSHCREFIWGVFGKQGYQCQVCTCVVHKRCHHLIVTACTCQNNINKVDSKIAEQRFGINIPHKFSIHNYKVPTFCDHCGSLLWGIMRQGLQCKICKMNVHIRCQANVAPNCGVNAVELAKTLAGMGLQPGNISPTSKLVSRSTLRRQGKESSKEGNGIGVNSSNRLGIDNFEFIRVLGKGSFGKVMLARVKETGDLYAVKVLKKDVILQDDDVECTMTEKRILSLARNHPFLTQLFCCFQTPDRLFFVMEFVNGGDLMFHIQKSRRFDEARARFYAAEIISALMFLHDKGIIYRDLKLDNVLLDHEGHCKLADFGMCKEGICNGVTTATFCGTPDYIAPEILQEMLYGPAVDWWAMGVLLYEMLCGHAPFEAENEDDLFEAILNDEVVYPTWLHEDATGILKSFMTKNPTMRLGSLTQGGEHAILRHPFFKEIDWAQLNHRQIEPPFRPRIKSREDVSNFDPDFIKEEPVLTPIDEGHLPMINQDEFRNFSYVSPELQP
Sequence of Serine/threonine-protein kinase MRCK beta (Homo sapiens) (Q9Y5S2 whole entry): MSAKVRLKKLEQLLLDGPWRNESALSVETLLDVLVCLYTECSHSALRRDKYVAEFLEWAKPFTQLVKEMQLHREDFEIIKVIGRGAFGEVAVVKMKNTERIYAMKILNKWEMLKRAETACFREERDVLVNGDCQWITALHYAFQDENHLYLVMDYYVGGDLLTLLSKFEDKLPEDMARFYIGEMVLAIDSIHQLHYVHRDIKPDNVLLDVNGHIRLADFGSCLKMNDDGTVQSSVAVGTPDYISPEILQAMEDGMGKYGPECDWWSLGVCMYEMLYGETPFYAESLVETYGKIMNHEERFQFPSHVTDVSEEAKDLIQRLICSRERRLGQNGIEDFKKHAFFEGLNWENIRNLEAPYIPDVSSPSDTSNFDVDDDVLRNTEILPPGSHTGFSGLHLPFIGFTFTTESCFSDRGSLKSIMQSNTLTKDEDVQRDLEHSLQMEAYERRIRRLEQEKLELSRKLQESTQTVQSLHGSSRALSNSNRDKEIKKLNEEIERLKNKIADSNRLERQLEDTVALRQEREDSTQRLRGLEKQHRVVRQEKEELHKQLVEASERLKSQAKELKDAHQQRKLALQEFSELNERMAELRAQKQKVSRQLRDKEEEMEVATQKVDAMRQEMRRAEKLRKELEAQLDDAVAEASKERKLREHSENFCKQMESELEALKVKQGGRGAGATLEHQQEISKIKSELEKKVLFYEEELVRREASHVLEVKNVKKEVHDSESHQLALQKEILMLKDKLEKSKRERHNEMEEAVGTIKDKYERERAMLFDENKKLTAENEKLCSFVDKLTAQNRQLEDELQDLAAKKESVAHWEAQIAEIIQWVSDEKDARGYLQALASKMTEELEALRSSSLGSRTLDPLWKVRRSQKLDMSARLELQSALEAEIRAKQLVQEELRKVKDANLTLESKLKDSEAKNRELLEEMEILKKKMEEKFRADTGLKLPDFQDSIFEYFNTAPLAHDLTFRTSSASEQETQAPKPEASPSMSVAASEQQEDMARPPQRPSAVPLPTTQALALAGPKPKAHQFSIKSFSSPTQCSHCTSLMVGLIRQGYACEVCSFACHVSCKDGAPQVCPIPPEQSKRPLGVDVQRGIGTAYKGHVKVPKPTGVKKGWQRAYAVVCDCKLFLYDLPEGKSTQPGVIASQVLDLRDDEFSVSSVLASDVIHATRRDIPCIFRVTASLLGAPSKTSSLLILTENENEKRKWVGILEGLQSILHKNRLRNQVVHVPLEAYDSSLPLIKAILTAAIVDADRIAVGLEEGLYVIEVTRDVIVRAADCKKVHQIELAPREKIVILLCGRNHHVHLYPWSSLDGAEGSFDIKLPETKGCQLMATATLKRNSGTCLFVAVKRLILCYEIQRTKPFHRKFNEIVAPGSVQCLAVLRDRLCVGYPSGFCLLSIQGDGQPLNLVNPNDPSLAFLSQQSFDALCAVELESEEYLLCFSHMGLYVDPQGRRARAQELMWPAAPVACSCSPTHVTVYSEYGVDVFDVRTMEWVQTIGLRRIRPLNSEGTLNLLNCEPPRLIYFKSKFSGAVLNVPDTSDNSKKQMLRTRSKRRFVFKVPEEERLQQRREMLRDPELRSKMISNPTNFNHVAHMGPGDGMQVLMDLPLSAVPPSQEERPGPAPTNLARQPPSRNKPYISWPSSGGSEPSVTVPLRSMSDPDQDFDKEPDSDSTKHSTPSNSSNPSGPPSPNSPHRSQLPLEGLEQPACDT
Sequence of Protein kinase C beta type (Homo sapiens) (P05771 2-671 limits assumed): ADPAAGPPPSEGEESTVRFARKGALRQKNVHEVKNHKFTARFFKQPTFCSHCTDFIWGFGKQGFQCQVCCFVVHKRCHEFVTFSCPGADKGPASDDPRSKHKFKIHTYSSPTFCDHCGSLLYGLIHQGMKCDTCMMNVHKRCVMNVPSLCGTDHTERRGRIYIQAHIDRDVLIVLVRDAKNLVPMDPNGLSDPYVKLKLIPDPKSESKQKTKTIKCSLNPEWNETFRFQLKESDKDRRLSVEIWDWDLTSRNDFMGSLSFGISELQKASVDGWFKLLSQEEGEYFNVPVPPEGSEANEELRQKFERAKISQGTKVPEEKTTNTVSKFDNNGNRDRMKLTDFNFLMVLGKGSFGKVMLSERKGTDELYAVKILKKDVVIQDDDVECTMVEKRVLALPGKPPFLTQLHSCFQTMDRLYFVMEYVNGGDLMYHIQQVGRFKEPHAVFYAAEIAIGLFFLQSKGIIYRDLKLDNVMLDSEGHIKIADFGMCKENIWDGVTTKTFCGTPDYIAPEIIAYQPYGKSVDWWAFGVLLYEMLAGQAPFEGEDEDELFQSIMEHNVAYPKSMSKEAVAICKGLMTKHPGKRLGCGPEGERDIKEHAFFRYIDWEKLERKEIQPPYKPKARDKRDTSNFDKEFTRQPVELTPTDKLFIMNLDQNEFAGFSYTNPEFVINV
Sequence of Ribosomal protein S6 kinase beta-1 (Homo sapiens) (P23443 whole entry, looked up): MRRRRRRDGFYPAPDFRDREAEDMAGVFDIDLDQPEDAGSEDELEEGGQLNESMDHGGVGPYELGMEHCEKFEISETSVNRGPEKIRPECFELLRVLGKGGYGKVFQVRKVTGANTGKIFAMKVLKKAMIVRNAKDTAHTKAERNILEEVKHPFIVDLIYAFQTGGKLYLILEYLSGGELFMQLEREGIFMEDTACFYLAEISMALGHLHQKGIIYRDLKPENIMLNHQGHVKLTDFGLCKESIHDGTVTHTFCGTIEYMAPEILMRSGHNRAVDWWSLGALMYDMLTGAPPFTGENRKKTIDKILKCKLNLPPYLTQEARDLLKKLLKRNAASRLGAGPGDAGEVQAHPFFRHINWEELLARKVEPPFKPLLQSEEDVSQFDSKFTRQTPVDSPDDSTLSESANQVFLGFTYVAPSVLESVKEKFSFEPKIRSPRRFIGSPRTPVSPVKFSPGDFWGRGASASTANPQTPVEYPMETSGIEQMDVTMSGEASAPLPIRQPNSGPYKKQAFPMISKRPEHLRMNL

SMILES	inhibition [1]	inhibition [2]	inhibition [3]	inhibition [4]	inhibition [5]	inhibition [6]	inhibition [7]	inhibition [8]	inhibition [9]	inhibition [10]	inhibition [11]	inhibition [12]	inhibition [13]	inhibition [14]	inhibition [15]	inhibition [16]	inhibition [17]	inhibition [18]	inhibition [19]	inhibition [20]
COc1cc(N2CCN(C(C)C)CC2)ccc1Nc1nc(Nc2cccc3ncccc23)c2cc[nH]c2n1	-0.06%	4.44%	0.85%	4.14%	0.1%	1.16%	1.01%	2.7%	0.36%	2.23%	-0.4%	0.01%	0.68%	-0.39%	1.71%	-0.38%	2.34%	-2.11%	-3.36%	-0.77%
Cc1c2ccc(N(C)c3ccnc(Nc4cccc(S(N)(=O)=O)c4)n3)cc2nn1C	-0.27%	0.18%	0.8%	0.18%	2.9%	1.29%	2.14%	5.76%	2.59%	2.64%	1.36%	-2.27%	-0.54%	-2.47%	-0.96%	0.1%	-0.52%	4.05%	1.15%	1.65%
CN1CCN(Cc2ccc(-c3cc4ncnc(Nc5ccc(OCc6cccc(F)c6)c(Cl)c5)c4s3)o2)CC1	-1.39% and -0.36%	-3.23% and 2%	-0.68% and -0.01%	-1.28% and -0.15%	7.37% and 3.64%	6.3% and 5.71%	1.66% and 2.85%	1.25% and 4.7%	0.39% and 0.55%	1.79% and 5.31%	14.8% and 0.07%	1.2% and 3.28%	5.56% and 3.03%	0.64% and 0.88%	1.87% and 2.52%	-1.25% and 0.04%	0.12% and 3.28%	4.86% and 6.13%	3.75% and 6.04%	0.69% and 2.55%
CC1(C)CC(n2cnc(-c3ccc(F)cc3)c2-c2ccnc(N)n2)CC(C)(C)N1	0.39%	-0.52%	0.89%	1.72%	-2.87%	-2.36%	2.08%	3.62%	1.01%	0.28%	0.82%	0.29%	4.01%	0.96%	2.63%	1.89%	3.35%	1.68%	-2.97%	-2.6%
Cc1cc(O)cc(C)c1/C=C/c1cncc(C(N)=O)c1	0.25%	0.43%	1.39%	1.02%	1.68%	2.9%	1.67%	2.18%	1.07%	0.31%	1.65%	1.78%	2.91%	1.24%	1.91%	-0.18%	-2.09%	1.74%	-2.58%	3.81%
Cc1nnc(-c2cccc(-c3ccc(C(=O)NCC4CC4)cc3)c2)o1	-0.4%	2.11%	-0.19%	-0.8%	4.52%	3.95%	3.13%	3.75%	1.6%	3.46%	2.18%	1.83%	2.07%	0.65%	1.45%	2.27%	3.52%	3.46%	6.75%	1.76%
